Hits are enriched below; roughly 4.8% of the tested compounds scored in any of these assays.
SKKanGAS inh: blocks kanamycin growth of S. pyogenes SKKanGAS strain. BacTiter-Glo, 6 h. inhibition, % at 7.5 µM. AID 1662. 300,000 tested, 1.3% active;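 active = mean replicate score, as percent of positive control median, at least 50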;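 also: strain carries kanamycin resistance gene driven by streptokinase promoter and grows in 40 µg/ml kanamycin; loss of luminescence reflects streptokinase promoter inhibition or plain growth inhibition; 0% = median of DMSO wells and 100% = positive control at its reference dose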
PfHsp90 yeast 2: growth inhibition of yeast expressing Plasmodium Hsp90 | S. cerevisiae expressing PfHsp90, BacTiter-Glo ATP, 48 h; yeast lacking PDR1 and PDR3 efflux regulators | inhibition, % at 9.4 µM | 310,000 tested, 0.32% active;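 active = every replicate shows inhibition above about 80%, whatever the replicate mean, limit read from the data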;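 also: 0% = DMSO neutral controls and 100% = 20 µM radicicol positive controls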
tim10-1 inh: growth inhibitors of tim10-1 mutant yeast. S. cerevisiae tim10-1 ts strain growth, BacTiter-Glo, 24 h. inhibition, % at 20 µM. 330,000 tested, 2.2% active. AID 463190;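 active = inhibition of at least 40%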;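 also: mutant grown at 25 °C; 0% = DMSO wells with yeast and 100% = wells holding no yeast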
TIM10 inh: inhibits growth of TIM10 yeast strain; S. cerevisiae TIM10 strain growth, BacTiter-Glo luminescence, 24 h; inhibition, % at 10 µM; 330,000 tested, 1.4% active;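 active = inhibition of 40% or more at the single tested concentration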;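 also: wild-type TIM10 isogenic control strain grown at permissive 25 °C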
tim23-1 inh: tim23-1 yeast growth inhibition; S. cerevisiae tim23-1 growth, BacTiter-Glo luminescence, 24 h; 330,000 tested, 1.3% active; inhibition, % at 20 µM;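 active = growth inhibition of the mutant yeast at or above 50%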;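 also: temperature-sensitive mutant grown at 25 °C; plate controls were DMSO-treated mutant yeast for no effect and medium wells lacking yeast for full effect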
NALP1 yeast inh: NALP1 inhibition. S. cerevisiae NALP1/ASC/caspase-1 growth, X-gal OD620, 72 h. inhibition, % at 10 µM. 280,000 tested, 0.61% active. AID 2071; in the data active = inhibition mostly above about 24%, no sharp cut-off; inactive = mostly below about 32%
tim10-1 confirm: confirmation of tim10-1 mutant yeast growth inhibitors | shares compounds with tim10-1 inh | S. cerevisiae tim10-1 ts strain growth, BacTiter-Glo, 24 h | inhibition, % at 20 µM | 7,400 tested, 56% active | AID 463213;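 active = inhibition of yeast growth at or above a set limit in either of two repeat tests at 20 µM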;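 also: tim10-1 mutant grown at permissive 25 °C to find synthetic lethal compounds; 0% = DMSO yeast wells and 100% = medium wells without yeast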
TIM10 conf: confirmation of TIM10 yeast growth inhibitors. inhibition, % at 10 µM. shares compounds with TIM10 inh. 4,600 tested, 63% active. S. cerevisiae tim10 strain growth, BacTiter-Glo luminescence, 24 h;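 active = inhibition of yeast growth at or above a set limit in either of two replicates at 10 µM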;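 also: this counterscreen used the strain with wild-type TIM10; 0% = yeast with DMSO and 100% = medium wells lacking yeast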
tim23-1 conf: confirmation of tim23-1 mutant yeast growth inhibitors. S. cerevisiae tim23-1 growth, BacTiter-Glo luminescence, 24 h. shares compounds with tim23-1 inh. 4,400 tested, 83% active. inhibition, % at 20 µM;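 active = inhibition above about 39% in either of two replicate wells at 20 µM, limit read from the data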;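 also: temperature-sensitive tim23-1 mutant grown at 25 °C; 0% = DMSO wells with yeast and 100% = medium wells without yeast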
Numbers without * were called inactive; ? = inconclusive; nt = no result shown.

SMILES	SKKanGAS inh	PfHsp90 yeast 2	tim10-1 inh	TIM10 inh	tim23-1 inh	NALP1 yeast inh	tim10-1 confirm	TIM10 conf	tim23-1 conf
CCn1c(C(=O)NC(C)c2ccc3c(c2)OCCO3)cc2sccc21 (stereo unspecified)	-1	36	44*	19	53*	12	32*	nt	46*
COc1ccccc1NC(=O)c1cccc(S(=O)(=O)N2CCOCC2)c1	-1	36	20	6	26	28	nt	nt	nt
CCOC(=O)c1nnc(-c2cccs2)nc1NC(C)C	-9	3	47*	23	55*	24*	42*	nt	44*
COC(=O)C1=C(C)N(Cc2ccco2)C(=O)/C1=C\c1ccc([N+](=O)[O-])cc1	19	-7	62*	66*	64*	-13	77*	74*	57*
O=C(CCNS(=O)(=O)c1c(Cl)cccc1Cl)N1CCCC1	nt	-32	-15	0	-5	nt	nt	nt	nt
COc1ccc(NC(=O)CN2C(=O)COc3ccccc32)cc1OC	-3	9	9	-8	5	1	nt	nt	nt
Cc1ccc(S(=O)(=O)CCC(=O)c2cccc([N+](=O)[O-])c2)cc1	4	nt	25	20	26	5	nt	nt	nt
Cc1cc(Cl)ccc1Oc1ncc(-c2ccc(Cl)cc2)cn1	6	-22	-2	8	11	2	nt	nt	nt
O=c1c2c(-c3cccs3)csc2ncn1/N=C/c1ccccn1	2	-22	56*	37	61*	nt	60*	nt	62*
CC1CC(C)(C)N2C(=O)C3(Nc4ccccc4S3)c3cccc1c32 (stereo unspecified)	14	19	61*	47*	58*	8	54*	61*	62*
O=C1/C(=C/c2ccncc2)SC(=S)N1N1CCOCC1	2	-1	56*	58*	69*	nt	50*	55*	48*
c1ccc(Nc2nc(-c3ccccc3)nc3ccccc23)cc1	-4	-19	47*	27	65*	10	26	nt	49*
Brc1ccc(-c2nnc3sc(CN4CCc5ccccc5C4)cn23)cc1	nt	15	nt	nt	nt	nt	nt	nt	nt
O=c1[nH]c(-c2ccccc2)nn1-c1ccc(Br)cc1Br	6	6	13	11	15	-2	nt	nt	nt
Cc1ccc(S(=O)(=O)N(C)c2ccc(C(=O)NCc3cccnc3)cc2)cc1	-3	-1	4	7	4	14	nt	nt	nt
N/C(=N\OC(=O)c1cccs1)C1(c2ccc(Cl)cc2Cl)CC1	-5	-23	50*	66*	74*	14	45*	76*	73*
Oc1ccc2ccccc2c1C=NC1CCCCC1	-3	26	41*	18	55*	12	14	nt	53*
NNc1nc(-c2ccccc2)c2cc(Br)ccc2n1	65*	3	44*	56*	62*	6	48*	30	28
Cc1ccc(NC(=O)Nc2cccc([N+](=O)[O-])c2)cc1F	6	-10	21	15	1	30	nt	nt	nt
CCN(CC)c1ccc(/C=N/NC(=S)NCc2ccco2)cc1	-13	-4	42*	46*	51*	23	34*	-4	40*
COc1ccc(C2=CC(=O)N(Nc3ccccc3)C2=O)cc1	nt	nt	49*	54*	81*	-23	50*	55*	77*
CS(=O)(=O)c1ccc2nc(NC(=O)c3cc4ccccc4o3)sc2c1	31	5	-1	17	3	-15	nt	nt	nt
O=C(CC(c1ccccc1)c1ccccc1)Nc1ccc(O)cc1	10	19	9	14	22	19	nt	nt	nt
CC(OC(=O)Cc1n[nH]c(=O)c2ccccc12)C(=O)Nc1ccccc1[N+](=O)[O-] (stereo unspecified)	-2	13	11	2	0	4	nt	nt	nt
COc1ccc(O)c(/C=N/Nc2nc3ccccc3[nH]2)c1	23	28	3	6	-6	-23	nt	nt	nt
SMILES	SKKanGAS inh	PfHsp90 yeast 2	tim10-1 inh	TIM10 inh	tim23-1 inh	NALP1 yeast inh	tim10-1 confirm	TIM10 conf	tim23-1 conf
COc1ccc(-c2cc(-c3cc(C)ccc3O)[nH]n2)cc1	?	-5	52*	51*	69*	-10	45*	45*	-26
Cc1ccc(C(C[N+](=O)[O-])c2c(C)[nH]n(-c3ccccc3)c2=O)cc1 (stereo unspecified)	0	-4	42*	29	75*	105*	25	nt	61*
COc1ccc(CNC(=O)c2csc(Cc3ccc(Cl)cc3)n2)cc1	11	nt	16	-3	29	9	nt	nt	nt
CCCS/C(N)=N/N=C/c1cc(C)ccc1O	1	28	27	8	44	-2	nt	nt	nt
O=c1cc(-c2ccc(C3CCCCC3)cc2)[nH][nH]1	9	94*	59*	29	74*	5	32*	nt	-4
COc1cc2cc(-c3ccc(O)cc3O)nc(C)c2cc1OC	1	6	40*	46*	51*	16	32*	43*	55*
COc1ccc(CC(=O)NC(=S)Nc2cccc(C)c2)cc1	-9	-3	46*	47*	62*	nt	29*	36*	46*
NC(=O)/C=C\c1cn(-c2ccccc2)nc1-c1ccc2c(c1)OCCO2	-3	10	-12	15	18	22	nt	nt	nt
CCCOc1ccc(C(=O)N/N=C/c2c[nH]c3ccc(Br)cc23)cc1	36	14	43*	18	55*	5	37*	nt	54*
Cc1nc2ccccc2c2c(N)c3ccccc3n12	1	35	41*	77*	53*	10	47*	29	55*
COc1ccc(/C=C(/C(=O)c2ccc(Cl)cc2Cl)n2cncn2)cc1	-5	7	64*	77*	76*	-11	70*	78*	49*
Cc1ccc(N=Cc2cc(Br)cc(Cl)c2O)cc1	12	-61	51*	33	77*	-12	17	nt	78*
O=C(/C=C/c1ccc2c(c1)OCO2)N1CCCCC1	15	0	1	-5	10	9	nt	nt	nt
O=C(COc1cccc(NC(=O)c2ccco2)c1)c1ccc(F)cc1	nt	39	42*	47*	55*	-27	32*	48*	71*
CCOC(=O)c1sc(NC(=O)c2c(C)nn(Cc3ccccc3)c2C)cc1C	nt	19	43*	61*	50*	33	46*	-1	52*

Screening results from PubChem BioAssay.
